Data as given in ChEMBL document CHEMBL3988442, “University of Dundee, Small-Polar-MMV Screening Library” (2021).
Among all 69,000 compounds or so, about 1,000 (1.4%) showed an effect of 50% or more. For the sample, strong results were picked, then their nearest neighbours and some compounds at random.

Test system: Leishmania donovani
Experiment: Leishmania intramacrophage assay
Type: functional, organism-based
Parameters: scale not given: in the data most compounds retested in dose-response had high values

SMILES: CC(=O)N1CCN(CCNc2ncc(Br)cc2C)CC1
- Percent Effect (30.3 µM, […]): 1.457%

SMILES: Cc1cc(C(C)NCCN2CCC(N(C)C)CC2)c(C)s1 (stereo not drawn)
- Percent Effect (30.3 µM, […]): 59.42%

SMILES: Cc1cc(Br)cnc1NCCN1CCC(N(C)C)CC1
- Percent Effect (30.3 µM, […]): 96.65%

SMILES: CC(NCCN1CCC(N(C)C)CC1)c1ccc(F)cc1N(C)C (stereo not drawn)
- Percent Effect (30.3 µM, […]): 15.55%

SMILES: CC(NCCN1CCC(N(C)C)CC1)c1ccc(Cl)s1 (stereo not drawn)
- Percent Effect (30.3 µM, […]): 43.03%

SMILES: COC1CCN(CCNc2ncc(Br)cc2C)CC1
- Percent Effect (30.3 µM, […]): -8.998%

SMILES: COCCN1CCN(Cc2c(C3CCNCC3)[nH]c3ncccc23)CC1.Cl
- Percent Effect (30.3 µM, […]): 15.04%

SMILES: Cn1cc(CN2CCc3onc(C(=O)Nc4cccnc4)c3C2)cn1
- Percent Effect (30.3 µM, […]): 24.89%

SMILES: CC(C)(C)C(=O)N1CCC(c2cnc(-c3cn[nH]c3)cn2)CC1
- Percent Effect (30.3 µM, […]): -18.54%

SMILES: COc1ccc(Cl)cc1CS(=O)(=O)Cc1noc(C)n1
- Percent Effect (30.3 µM, […]): 34.45%

SMILES: COc1ccc(Cl)cc1CS(=O)(=O)Cc1nc(C2CC2)no1
- Percent Effect (30.3 µM, […]): 28.37%

SMILES: COc1ccc(Cl)cc1CS(=O)(=O)Cc1nc(C)no1
- Percent Effect (30.3 µM, […]): 60.61%

SMILES: O=C(NCCN1CCOCC1)c1cc(-c2ccccc2Cl)[nH]n1
- Percent Effect (30.3 µM, […]): -6.582%

SMILES: CC(C)c1noc(CN2CCN(C(=O)c3ccncc3F)CC2)n1
- Percent Effect (30 µM): 25.95%

SMILES: O=C1C(N2CCN(c3ccc(O)cc3)CC2)CCN1C1CCOCC1 (stereo not drawn)
- Percent Effect (30.3 µM, […]): -7.233%

SMILES: O=C(Nc1ccc(CC(=O)N2CCCC2)cc1)NC1CC1
- Percent Effect (30.3 µM, […]): 15.08%

SMILES: O=C(Nc1ccc(CC(=O)N2CCSCC2)cc1)NC1CCCC1
- Percent Effect (30.3 µM, […]): -9.117%

SMILES: O=C(Nc1ccc(CC(=O)N2CCSCC2)cc1)NC1CC1
- Percent Effect (30.3 µM, […]): 50.93%

SMILES: O=C1[C@H]2CC[C@H](CN(C3CSCCSC3)C2)N1Cc1cscn1
- Percent Effect (30 µM, 30.03 µM): -11.37%

SMILES: CN(C)CCN1CCCC12CCN(Cc1nccn1C)CC2.O=C(O)C(F)(F)F.O=C(O)C(F)(F)F.O=C(O)C(F)(F)F
- Percent Effect (30.3 µM, […]): 52.43%

SMILES: Cn1cc(N2CC3(CCN(Cc4nccn4C)C3)CC2=O)cn1.O=C(O)C(F)(F)F (stereo not drawn)
- Percent Effect (30.3 µM, […]): 58.91%

SMILES: Cn1cc(CN2CCCC23CCN(Cc2nccn2C)CC3)cn1.O=C(O)C(F)(F)F.O=C(O)C(F)(F)F
- Percent Effect (30.3 µM, […]): 22.67%

SMILES: Cc1ccc(N2CC3(CCN(Cc4nccn4C)C3)CC2=O)s1.O=C(O)C(F)(F)F (stereo not drawn)
- Percent Effect (30.3 µM, […]): 55.03%

SMILES: Cn1ccc(CN2CCCC23CCN(Cc2nccn2C)CC3)n1.O=C(O)C(F)(F)F.O=C(O)C(F)(F)F
- Percent Effect (30.3 µM, […]): 27.16%

SMILES: CN1CC(=O)N(c2cnn(C)c2)CC12CCN(Cc1nccn1C)C2.O=C(O)C(F)(F)F.O=C(O)C(F)(F)F (stereo not drawn)
- Percent Effect (30 µM, 30.03 µM): 3.871%

SMILES: Cn1ccnc1CN1CCC2(CC(=O)N(c3ccsc3)C2)C1.O=C(O)C(F)(F)F (stereo not drawn)
- Percent Effect (30.3 µM, […]): 19.56%

SMILES: Cc1ccccc1N1CC2(CCN(Cc3nccn3C)C2)CC1=O.O=C(O)C(F)(F)F (stereo not drawn)
- Percent Effect (30.3 µM, […]): -1.583%

SMILES: Cc1cccc(N2CC3(CCN(Cc4nccn4C)C3)CC2=O)c1.O=C(O)C(F)(F)F (stereo not drawn)
- Percent Effect (30.3 µM, […]): 24.22%
